Experimental data taken from PubChem BioAssay AID1259312 (Keith Lab, Institute of Cancer Science, University of …, 2017).
The whole screen tested about 4,500 compounds, of which about 200 (4.4%) were called active. The sample holds actives, similar compounds and a random draw of the others, so the mix is not that of the screen. Unmarked numbers belong to inactive results.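 How the source made its calls: active means cell survival measured by absorbance rises more than 2.5-fold over infected cells without compound; inactive means the rest.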

experiment: survival after telomere uncapping, modulators, primary screen, cell-based (AID 1259312); conditions: HCT116 + Ad-hTR-mut, MTT, 5 d; at 10 µM, active compounds read high;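 further: virus expresses mutant telomerase RNA that uncaps telomeres and kills cells; compound added 2 days after infection so exposure lasts 3 days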

Row | Compound | fold change
1 | O=S(=O)(O)c1ccc(-c2nnc(-c3ccccn3)nc2-c2ccc(S(=O)(=O)O)o2)o1 | -1.16
2 | NCc1cc(C(F)(F)F)cc(C(F)(F)F)c1 | -1.11
3 | CS(=O)(=O)N1CCc2ccccc2C1 | -1.26
4 | CC1CC(C)CN(S(=O)(=O)c2ccc(Cl)cc2)C1 (configuration not stated) | 3.13 (active)
5 | O=c1[nH]c(/C=C/c2ccc(Br)cc2)nc(O)c1[N+](=O)[O-] | 2.47
6 | N#Cc1c(N)nc2c(c1-c1cccc(Br)c1)CCCC2 | 2.68 (active)
7 | O=S(=O)(NC1CCCCCC1)c1ccc(Cl)cc1 | 1.1
8 | O=c1[nH]c(SCc2nc3ccc([N+](=O)[O-])cc3[nH]2)nc2ccccc12 | inactive
9 | O=S(=O)(Nc1ccc(Br)cc1)c1ccc(Cl)cc1 | 1.91
10 | COc1ccc(C=Nc2nonc2N)cc1 | -2.59
11 | COc1cc(C2C(C#N)=C(N)Nc3oc(C)nc32)cc(OC)c1OC (configuration not stated) | 2.2
12 | O=C(O)Cn1c(O)c(/C=C2/C=c3ccccc3=NC2=O)sc1=S | inactive
13 | Clc1ccc(-c2nnc(SCc3ccccc3)o2)c(Cl)c1 | 2.08
14 | COc1ccc(S(=O)(=O)N2CCN(CCO)CC2)cc1 | -1.24
15 | COc1cc(N=Cc2cc3ccccc3nc2Cl)c(OC)cc1Cl | 3.58 (active)
16 | N#CC1=C(N)OC2=C(C(=O)CCC2)C1c1ccc(Br)s1 (configuration not stated) | -1.06
17 | O=[N+]([O-])c1cccc(S(=O)(=O)Nc2ccc(I)cc2)c1 | 1.39
18 | N#CC1=C(N)C(C#N)(C#N)C2=CCCC2C12CCCCC2 (configuration not stated) | 2.06
19 | CCOC(=O)/C(C#N)=C/Nc1ccsn1 | 2.1
20 | NC(=O)c1c(NC(=O)CCC(=O)O)sc2c1CCCC2 | -1.38
21 | CCOC(=O)c1c(NC(=O)c2cccs2)sc2c1CCCCC2 | 1.37
22 | Cn1c(SCc2nc3ccc([N+](=O)[O-])cc3[nH]2)nc2ccccc21 | -1.29
23 | OCCOc1c(Cl)cc(Cl)c2cccnc12 | -1.42

Row | Compound | fold change
24 | O=C1c2ccc([N+](=O)[O-])cc2C(=O)N1Cc1nc2ccccc2c(=O)o1 | -5.24
25 | N=C(N)SCc1ccc(Cl)cc1 | 2.73 (active)
26 | CCOC1(C)OC2CCC(CC)OC2O1 (configuration not stated) | 1.54
27 | O=c1/c(=C\c2ccco2)sc2nnc(-c3ccccc3)n12 | -1.37
28 | COc1cc2c(cc1OC)C(C(=O)O)CC(=O)N2 (configuration not stated) | -1.06
29 | c1ccc2nc3c(nc2c1)[nH]c1ccccc13 | -1.56
30 | CN(Cc1cc(Br)cc(Br)c1N)C1CCCCC1 | -1.39
31 | O=C1CC(c2ccccc2)CC2=C1C(c1ccc(-c3ccccc3)cc1)Nc1ccccc1N2 (configuration not stated) | 1.1
32 | O=c1[nH]n2cc(-c3[nH]ncc3[N+](=O)[O-])cnc2c1[N+](=O)[O-] | 4.1 (active)
33 | O=c1[nH]nc(C[N+](=O)[O-])c2ccccc12 | 1.05
34 | Cn1c(Cc2ccccc2)n[nH]c1=S | -1.19
35 | CCN(CC)CC(=O)Nc1sc2c(c1C(N)=O)CCCC2 | 1
36 | CN(C)S(=O)(=O)Nc1cccc([N+](=O)[O-])c1 | 1.12
37 | O=C1CCCC2=C1C(c1ccco1)C1=C(N2)c2ccccc2C1=O (configuration not stated) | -5.38
38 | Cn1c(=O)oc2ccc(S(=O)(=O)Nc3ccc4c(c3)CCN4S(C)(=O)=O)cc21 | -1.03
39 | O=C(O)c1cc2cc3c4c(c2oc1=O)CCCN4CCC3 | 1.07
40 | CN1CC=C2C(C#N)=C(N)C(C#N)(C#N)C(c3ccc(F)cc3)[C@H]2C1 (some centres not stated) | -37.3
41 | CC(=O)OC[C@H]1O[C@@H](n2ncc(=O)[nH]c2=O)[C@H](OC(C)=O)[C@@H]1OC(C)=O | -1.81
42 | CC(C)N1C=C(Cc2cccnc2)C2=C(C1)C(c1cccnc1)C(C#N)=C(N)O2 (configuration not stated) | 2.25
43 | Cc1nnc(SCC(=O)Nc2sc3c(c2C#N)CCC3)s1 | -1.54
44 | O=S(=O)(Nc1ccc(Br)cc1)c1ccccc1 | 2.66 (active)
45 | Cc1ccc(-c2nn(CN3CCC(c4ccccc4)C3)c(=S)n2-c2ccccc2)cc1 (configuration not stated) | -1.2
46 | O=S(=O)(Nc1ccc(S(=O)(=O)Nc2ccc(F)cc2)cc1)c1ccccc1 | -1.01

Row | Compound | fold change
47 | CCN(CC)CCNc1ccc(Cl)cc1[N+](=O)[O-] | 3.03 (active)
48 | COC1OC(COC(c2ccccc2)(c2ccccc2)c2ccccc2)C(O)C(O)C1O (configuration not stated) | 2.72 (active)
49 | Cc1sc(NC(=O)Cn2nc(C(F)(F)F)cc2C)c(C(N)=O)c1C | -1.23
50 | CCCCOc1ccc(C2C(C#N)=C(N)Nc3oc(OC)nc32)cc1CCC (configuration not stated) | -1.87
51 | O=S1(=O)CCC(SCc2nnc(-c3ccccc3)o2)C1 (configuration not stated) | -1.78
52 | COc1ccc2[nH]c(=O)c(=O)[nH]c2c1 | 1.16
53 | O=C(O)c1csc2c1CCCC2 | 2.51 (active)
54 | Oc1ccc(Br)cc1C=Nc1ccc(Cl)cn1 | inactive
55 | Cn1cnnc1-c1ccc(N)cc1 | -1.13
56 | COC(=O)C1=C(C(=O)OC)SC2(S1)C(C(=O)OC)=C(C(=O)OC)SC1=C2c2cc(OC)ccc2NC1(C)C | 1.52
57 | Nc1nc(SCCCOc2ccccc2)n[nH]1 | 1.24
58 | Cc1cc(C)nc(SCCC(=O)O)n1 | -2.76
59 | O=C(Cc1cccs1)NC1CCCCCC1 | -2.19
60 | O=[N+]([O-])c1ccc(NS(=O)(=O)c2ccccc2)c([N+](=O)[O-])c1 | 3.49 (active)
61 | Cc1nc2sc3c(c2c(=O)n1N)CCC3 | -1.06
62 | O=C(Nc1nc2c(s1)CCCC2)C1CC(=O)N(c2ccc(F)cc2)C1 (configuration not stated) | -2.42
63 | CC(C)c1ccc(C2[C@H]3CN(C)CC=C3C(C#N)=C(N)C2(C#N)C#N)cc1 (some centres not stated) | 2.14
64 | O=[N+]([O-])c1cc(Cl)ccc1NC1CCCCC1 | 4.77 (active)
65 | O=C1OC(C2OC(=O)c3ccccc32)c2ccccc21 (configuration not stated) | -2.64
66 | O=c1[nH]n2cc(-c3n[nH]c(-c4cnc5c(Br)c(=O)[nH]n5c4)c3[N+](=O)[O-])cnc2c1Br | 3.53 (active)
67 | Cc1cc2c(cc1C)-c1c(ssc1=Nc1ccc(S(N)(=O)=O)cc1)C(C)(C)N2 | -1.69
